{"source": "PubChem BioAssay (NCATS)", "key": {"[1]": {"biological_target": "Calcium and integrin-binding protein 1 (Homo sapiens) (UniProt Q99828)", "sequence (Q99828 whole entry, looked up)": "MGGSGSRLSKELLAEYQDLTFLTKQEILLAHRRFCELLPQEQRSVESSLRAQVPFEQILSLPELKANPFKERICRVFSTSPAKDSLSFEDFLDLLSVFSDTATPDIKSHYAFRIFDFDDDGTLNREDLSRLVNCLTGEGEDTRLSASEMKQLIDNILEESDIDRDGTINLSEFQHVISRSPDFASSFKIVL", "test": "Primary qHTS for Identification of Calcium Integrin Binding Protein 1 (CIB1) Competitor (AID 1508620);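 further: GST tagged CIB1 binding a fluorescein labelled alphaIIb integrin peptide tracer; top concentration of the series differs between compounds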", "procedure,_shortened": "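Fluorescence polarization competition: CIB1-GST (1 uM final) preincubated with compound 15 min at room temperature, then FITC-labeled alphaIIb peptide (100 nM final) added for another 15 min. Polarization read at Ex 480/Em 540.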"}, "[2]": {"test": "Primary qHTS for inhibitors of nuclear receptor binding SET domain protein 2 (NSD2) in an isogenic RCH-ACV NSD2 p.E1099K mutant (9B) (AID 1645876); further: nearly all actives have a fitted effect of over 70% in size; further: potency means the concentration at half of the fitted maximal effect"}}, "note": "Records with an inconclusive call do not appear. Where a call stands in place of a potency, no number is given. Values without a mark were called inactive. Calls of active or inactive are those of the source. The call rests on the fitted dose curve; in most records, active means well fitted inhibition curve with a large enough effect; inconclusive means small, poorly fitted or top-dose-only effect; inactive means flat fitted curve, though single readings scatter."}
{"smiles": "Cc1ccccc1C#Cc1ccc(CCC(=O)O)cc1", "values": [{"measurement": "Potency", "setting": "[1]", "result": "inactive"}, {"measurement": "Potency", "setting": "[2]", "result": "inactive"}]}
{"smiles": "NC(=O)[C@H]1CCS[C@@H]2C[C@]3(CCCN3C(=O)Cc3ccc(NC(=O)COc4ccc(Cl)cc4Cl)cc3)C(=O)N12", "values": [{"measurement": "Potency", "setting": "[1]", "result": "inactive"}, {"measurement": "Potency", "setting": "[2]", "result": "7420 nM (active)"}]}
{"smiles": "C[C@@H]1O[C@@H](O[C@H]2[C@H](O)[C@@H](O[C@@H]3O[C@H](CO)[C@@H](O)[C@H](O[C@@H]4O[C@H](CO)[C@@H](O)[C@H](O)[C@H]4O)[C@H]3O)[C@H](O[C@H]3CC[C@@]4(C)C(=CC[C@@H]5C4CC[C@@]4(C)C5C[C@@H]5OC6(CC[C@@](C)(CO[C@@H]7O[C@H](CO)[C@@H](O)[C@H](O)[C@H]7O)O6)[C@@H](C)[C@@H]54)C3)O[C@@H]2CO)[C@H](O)[C@H](O)[C@H]1O", "note": "(some centres undefined)", "values": [{"measurement": "activity change, negative = inhibition", "setting": "[1]", "result": "-1.49% [at 12.4 µM]"}, {"measurement": "activity change, negative = viability loss", "setting": "[2]", "result": "-19.9% [at 9.23 µM]"}]}
{"smiles": "CC(C)=CCC(O)/C(C)=C/CO[C@@H]1O[C@H](CO)[C@@H](O)[C@H](O)[C@H]1O", "note": "(some centres undefined)", "values": [{"measurement": "Potency", "setting": "[1]", "result": "inactive"}, {"measurement": "Potency", "setting": "[2]", "result": "inactive"}]}
{"smiles": "COc1ccc(CC2C(=O)NC(C)C(=O)N(C)C3Cc4ccc(cc4)Oc4cc(ccc4OC4OC(CO)C(O)C(O)C4O)CC(C(=O)NC(C)C(=O)NC(C)C(=O)N2C)N(C)C3=O)cc1", "note": "(centres undefined)", "values": [{"measurement": "Potency", "setting": "[1]", "result": "inactive"}, {"measurement": "Potency", "setting": "[2]", "result": "13.8 nM (active)"}]}
{"smiles": "COc1cc(C2Oc3c(OC)cc(CCCO)cc3C2CO)ccc1O[C@H]1O[C@H](C)[C@@H](O)[C@H](O)[C@@H]1O", "note": "(some centres undefined)", "values": [{"measurement": "Potency", "setting": "[1]", "result": "inactive"}, {"measurement": "Potency", "setting": "[2]", "result": "inactive"}]}
{"smiles": "CC(C)(C)C(=O)CN1C(=O)[C@H](NC(=O)Nc2cccc(C(=O)O)c2)CN(C2CCCCC2)c2ccccc21", "values": [{"measurement": "Potency", "setting": "[1]", "result": "inactive"}, {"measurement": "Potency", "setting": "[2]", "result": "inactive"}]}
{"smiles": "C=C1CCC2C(C)(C(=O)O)CCCC2(C)C1CCC(C)CC(=O)O", "note": "(centres undefined)", "values": [{"measurement": "Potency", "setting": "[1]", "result": "inactive"}, {"measurement": "Potency", "setting": "[2]", "result": "inactive"}]}
{"smiles": "COc1c2c(c(C)c3c1C(=O)OC3)O[C@@]1(C)CC(O)C(C(C)(C)O)[C@](C)(CCC(=O)O)[C@H]1C2", "note": "(some centres undefined)", "values": [{"measurement": "Potency", "setting": "[1]", "result": "inactive"}, {"measurement": "Potency", "setting": "[2]", "result": "inactive"}]}
{"smiles": "COC(=O)c1cc(OC)c(O[C@@H]2O[C@@H](C)[C@H](O)[C@@H](O)[C@H]2O)c(OC)c1", "values": [{"measurement": "Potency", "setting": "[1]", "result": "inactive"}, {"measurement": "Potency", "setting": "[2]", "result": "inactive"}]}
{"smiles": "CC1=C(C)C(=O)OC(C(C)C2CCC3C4C5OC5C5(O)CC(OC6OC(CO)C(OC7OC(C)C(O)C(O)C7O)C(O)C6O)CC(O)C5(C)C4CCC23C)C1", "note": "(centres undefined)", "values": [{"measurement": "Potency", "setting": "[1]", "result": "inactive"}, {"measurement": "Potency", "setting": "[2]", "result": "inactive"}]}
{"smiles": "COc1cc2c(cc1OC)N1C(=O)C[C@]34C=CCN5CC[C@@H]2[C@@H](CC3)[C@]514", "values": [{"measurement": "Potency", "setting": "[1]", "result": "inactive"}, {"measurement": "Potency", "setting": "[2]", "result": "inactive"}]}
{"smiles": "CC1OC(OC2C(O)C(OC3CCC4(C)C(CCC5(C)C4CC=C4C6CC(C)(COC7OC(CO)C(O)C(O)C7O)CC(O)C6(C)CCC45C)C3(C)C)OC(C(=O)O)C2O)C(O)C(O)C1OC1OCC(O)C(O)C1O", "note": "(centres undefined)", "values": [{"measurement": "Potency", "setting": "[1]", "result": "inactive"}, {"measurement": "activity change, negative = viability loss", "setting": "[2]", "result": "-10.7% [at 9.23 µM]"}]}
{"smiles": "OC[C@H]1O[C@@H](OCCc2ccccc2)[C@H](O[C@@H]2OC[C@](O)(CO)[C@H]2O)[C@@H](O)[C@@H]1O", "values": [{"measurement": "Potency", "setting": "[1]", "result": "inactive"}, {"measurement": "Potency", "setting": "[2]", "result": "inactive"}]}
{"smiles": "C=C(CO)C12OC1C1(C)C(=CC2=O)C(O)C(O)CC1C", "note": "(centres undefined)", "values": [{"measurement": "Potency", "setting": "[1]", "result": "inactive"}, {"measurement": "Potency", "setting": "[2]", "result": "inactive"}]}
{"smiles": "CC1(C(=O)O)CCCC2(C)C3CCC4CC3(CCC12)CC4=O", "note": "(centres undefined)", "values": [{"measurement": "Potency", "setting": "[1]", "result": "inactive"}, {"measurement": "Potency", "setting": "[2]", "result": "inactive"}]}
{"smiles": "N#C[C@@H]1C[C@H](F)CN1C(=O)CNC1[C@H]2CN(C(=O)c3ccc(F)cc3)C[C@@H]12", "note": "(some centres undefined)", "values": [{"measurement": "Potency", "setting": "[1]", "result": "inactive"}, {"measurement": "Potency", "setting": "[2]", "result": "inactive"}]}
{"smiles": "Cc1nc(Nc2n[nH]c3c2CN(C(=O)NC(CN(C)C)c2ccccc2)C3(C)C)c2sccc2n1", "note": "(centres undefined)", "values": [{"measurement": "Potency", "setting": "[1]", "result": "inactive"}, {"measurement": "Potency", "setting": "[2]", "result": "6.5 nM (active)"}]}
{"smiles": "COc1cc(C2c3cc4c(c(O)c3CC(CO)C2C(=O)O)OCO4)cc(OC)c1O", "note": "(centres undefined)", "values": [{"measurement": "Potency", "setting": "[1]", "result": "inactive"}, {"measurement": "Potency", "setting": "[2]", "result": "2520 nM (active)"}]}
{"smiles": "CO[C@H]1/C=C/C=C/C=C/C[C@H](OC(=O)[C@@H](C)NC(=O)C2CCCCC2)[C@H](C)[C@@H](O)/C(C)=C/CCc2cc(O)cc(c2)NC(=O)C1", "values": [{"measurement": "Potency", "setting": "[1]", "result": "inactive"}, {"measurement": "Potency", "setting": "[2]", "result": "342 nM (active)"}]}
{"smiles": "C=CC1(C)CC(OC(=O)/C(C)=C\\COC(C)=O)C(C(=C)C(=O)O)C(O)C1C(=C)CO", "note": "(centres undefined)", "values": [{"measurement": "Potency", "setting": "[1]", "result": "inactive"}, {"measurement": "Potency", "setting": "[2]", "result": "inactive"}]}
{"smiles": "C=C1C(=O)OC2CC(C)=C(C(C)CCCO)C(O)C12", "note": "(centres undefined)", "values": [{"measurement": "Potency", "setting": "[1]", "result": "inactive"}, {"measurement": "Potency", "setting": "[2]", "result": "inactive"}]}
{"smiles": "C[C@H]1CC[C@@H]2N(C1)C[C@@H]1[C@H]([C@@H](O)[C@H](O)[C@]3(O)[C@H]1C[C@@]14OC5(O)[C@@H](C[C@@H](O)[C@@H]31)[C@]4(C)CC[C@@H]5O)[C@]2(C)O", "values": [{"measurement": "Potency", "setting": "[1]", "result": "inactive"}, {"measurement": "Potency", "setting": "[2]", "result": "inactive"}]}
{"smiles": "C=C(C(=O)O)[C@H]1C[C@]2(C)[C@@H](O)CC[C@]23O[C@H]1C[C@@H]3C", "values": [{"measurement": "Potency", "setting": "[1]", "result": "inactive"}, {"measurement": "Potency", "setting": "[2]", "result": "inactive"}]}
{"smiles": "CC(C)=CCC/C(C)=C/CC/C(C)=C/COC1OC(COC2OCC(OC3OCC(O)C(O)C3O)C(O)C2O)C(O)C(OC2OC(C)C(OC3OC(C)C(OC4OCC(OC5OC(C)C(O)C(O)C5O)C(O)C4O)C(O)C3O)C(O)C2O)C1O", "note": "(centres undefined)", "values": [{"measurement": "activity change, negative = inhibition", "setting": "[1]", "result": "4.51% [at 12.4 µM]"}, {"measurement": "outcome", "setting": "[2]", "result": "inactive [at 9.23 µM]"}]}
{"smiles": "CC1(C)CCC(C)(C)c2cc(C3(c4ccc(C(=O)O)cc4)OCCO3)ccc21", "values": [{"measurement": "Potency", "setting": "[1]", "result": "inactive"}, {"measurement": "Potency", "setting": "[2]", "result": "inactive"}]}
{"smiles": "NCc1c[nH]c(=S)n1[C@@H]1CCc2c(F)cc(F)cc2C1", "values": [{"measurement": "Potency", "setting": "[1]", "result": "inactive"}, {"measurement": "Potency", "setting": "[2]", "result": "inactive"}]}
